One sequence from PMC7862700, “An all-to-all approach to the identification of sequence-specific readers for epigenetic DNA modifications on cytosine” can be followed below.

Experiment in all cases: DAPPL (digital affinity profiling via proximity ligation, sequencing); 10 mM Tris-HCl pH 7.5, 50 mM NaCl, 1 mM DTT, 4% glycerol, room temperature, 30 min; GST-TFs on glutathione beads, 16-mer random dsDNA library, 0.1% formaldehyde crosslink after washing; high values mean tight binding
For assay [1], the target named is T1, FLI1 (Homo sapiens, UniProt Q01543 1-452).
T1 sequence: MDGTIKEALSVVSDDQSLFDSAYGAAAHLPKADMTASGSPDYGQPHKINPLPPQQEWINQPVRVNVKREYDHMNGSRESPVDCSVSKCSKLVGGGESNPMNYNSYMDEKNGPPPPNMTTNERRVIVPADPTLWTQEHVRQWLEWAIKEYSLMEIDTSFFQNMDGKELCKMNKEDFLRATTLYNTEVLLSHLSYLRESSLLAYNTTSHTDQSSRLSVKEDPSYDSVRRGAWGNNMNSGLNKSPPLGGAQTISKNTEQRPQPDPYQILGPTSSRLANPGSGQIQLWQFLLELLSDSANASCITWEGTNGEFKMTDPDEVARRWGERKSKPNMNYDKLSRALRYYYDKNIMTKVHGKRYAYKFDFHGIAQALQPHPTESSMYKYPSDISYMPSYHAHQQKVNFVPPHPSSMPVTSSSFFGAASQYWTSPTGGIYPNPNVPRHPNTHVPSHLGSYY
To be noted: protein: recombinant; tags: N-terminal GST; dsDNA, one strand shown. The gist of the method:
(§1)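 A tag-only sample was pooled with DNA-barcoded human transcription factors that had been expressed in yeast as GST fusions and captured on glutathione beads. The pools were incubated for 30 min at room temperature with 200 nmole of a random double-stranded 16-mer DNA library in Tris/NaCl/DTT/glycerol buffer, then washed, crosslinked with 0.1% formaldehyde, proximity-ligated (BsaI/T4 ligase, 1 h, 37 °C), PCR-amplified and sequenced on an Illumina NextSeq500. Binding signal is each hexamer's read frequency for a factor divided by its frequency for the tag-only sample.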

The target in assay [2] is T2, ELK1 (Homo sapiens, UniProt P19419 1-428).
T2 sequence: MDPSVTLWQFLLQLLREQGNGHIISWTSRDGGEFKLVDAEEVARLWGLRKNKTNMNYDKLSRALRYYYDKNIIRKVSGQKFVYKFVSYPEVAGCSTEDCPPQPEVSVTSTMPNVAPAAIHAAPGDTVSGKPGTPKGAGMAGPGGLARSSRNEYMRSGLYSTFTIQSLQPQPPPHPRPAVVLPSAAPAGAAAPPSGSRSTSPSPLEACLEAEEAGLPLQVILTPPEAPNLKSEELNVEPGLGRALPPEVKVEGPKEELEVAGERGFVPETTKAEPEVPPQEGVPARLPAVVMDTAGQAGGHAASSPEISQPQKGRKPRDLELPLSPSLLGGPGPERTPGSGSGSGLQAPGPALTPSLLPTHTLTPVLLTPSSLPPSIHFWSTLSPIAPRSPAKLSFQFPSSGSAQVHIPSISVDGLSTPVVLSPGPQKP
To be noted: protein: recombinant; tags: N-terminal GST; dsDNA, one strand shown. In outline:
as §1

The target of assay [3] is T3, GABPA (Homo sapiens, UniProt Q06546 1-454).
T3 sequence: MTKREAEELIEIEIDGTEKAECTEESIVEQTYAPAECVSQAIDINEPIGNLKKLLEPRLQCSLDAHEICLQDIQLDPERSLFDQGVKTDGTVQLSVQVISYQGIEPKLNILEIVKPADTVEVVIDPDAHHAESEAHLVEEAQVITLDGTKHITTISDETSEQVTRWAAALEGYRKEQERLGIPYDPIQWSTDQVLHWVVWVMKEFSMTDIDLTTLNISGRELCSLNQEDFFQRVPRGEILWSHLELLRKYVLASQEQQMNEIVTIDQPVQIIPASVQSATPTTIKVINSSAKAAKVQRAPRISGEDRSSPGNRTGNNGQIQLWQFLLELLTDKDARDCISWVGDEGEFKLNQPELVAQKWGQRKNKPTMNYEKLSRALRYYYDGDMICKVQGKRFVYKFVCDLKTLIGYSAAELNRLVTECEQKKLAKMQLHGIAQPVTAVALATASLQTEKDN
To be noted: protein: recombinant; tags: N-terminal GST; dsDNA, one strand shown. In outline: as §1

Assay [4] addresses T4, ERG (Homo sapiens, UniProt P11308 1-479).
T4 sequence: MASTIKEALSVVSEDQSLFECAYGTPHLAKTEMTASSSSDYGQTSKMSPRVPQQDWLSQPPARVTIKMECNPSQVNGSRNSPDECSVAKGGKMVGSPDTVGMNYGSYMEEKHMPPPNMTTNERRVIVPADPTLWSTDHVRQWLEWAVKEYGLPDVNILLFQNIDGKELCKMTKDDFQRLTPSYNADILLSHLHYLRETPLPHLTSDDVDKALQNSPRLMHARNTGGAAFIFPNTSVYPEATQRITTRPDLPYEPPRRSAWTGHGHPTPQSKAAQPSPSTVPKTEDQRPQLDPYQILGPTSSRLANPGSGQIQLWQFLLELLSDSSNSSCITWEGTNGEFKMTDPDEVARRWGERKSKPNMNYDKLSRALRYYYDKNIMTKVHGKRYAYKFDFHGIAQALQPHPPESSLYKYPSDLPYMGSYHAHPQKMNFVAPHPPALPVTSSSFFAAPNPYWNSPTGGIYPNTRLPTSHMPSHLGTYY
The note with it: protein: recombinant; tags: N-terminal GST; dsDNA, one strand shown. In outline:
as §1

In assay [5] the target is ELF1 (Homo sapiens, UniProt P32519 1-619). The note with it: protein: recombinant; tags: N-terminal GST; dsDNA, one strand shown. In outline: as §1
ELF1, sequence (P32519 whole entry): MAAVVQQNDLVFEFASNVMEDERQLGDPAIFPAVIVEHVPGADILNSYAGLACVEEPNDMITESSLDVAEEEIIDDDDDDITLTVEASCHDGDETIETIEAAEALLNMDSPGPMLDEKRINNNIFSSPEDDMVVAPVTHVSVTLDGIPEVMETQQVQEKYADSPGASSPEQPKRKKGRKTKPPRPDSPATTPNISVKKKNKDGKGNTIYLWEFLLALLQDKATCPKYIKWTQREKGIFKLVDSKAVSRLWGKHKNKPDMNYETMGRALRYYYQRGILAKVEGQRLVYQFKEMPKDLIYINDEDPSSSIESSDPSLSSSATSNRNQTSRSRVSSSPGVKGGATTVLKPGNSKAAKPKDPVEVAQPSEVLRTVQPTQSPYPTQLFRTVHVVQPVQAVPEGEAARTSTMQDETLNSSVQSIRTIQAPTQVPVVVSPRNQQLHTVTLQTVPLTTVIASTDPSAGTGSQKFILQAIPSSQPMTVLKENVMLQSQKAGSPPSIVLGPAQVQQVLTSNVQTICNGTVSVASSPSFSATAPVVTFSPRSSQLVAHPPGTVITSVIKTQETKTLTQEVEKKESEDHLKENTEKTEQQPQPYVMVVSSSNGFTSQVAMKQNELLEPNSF
For assay [6], the target named is T5, EHF (Homo sapiens, UniProt Q9NZC4 1-300).
T5 sequence: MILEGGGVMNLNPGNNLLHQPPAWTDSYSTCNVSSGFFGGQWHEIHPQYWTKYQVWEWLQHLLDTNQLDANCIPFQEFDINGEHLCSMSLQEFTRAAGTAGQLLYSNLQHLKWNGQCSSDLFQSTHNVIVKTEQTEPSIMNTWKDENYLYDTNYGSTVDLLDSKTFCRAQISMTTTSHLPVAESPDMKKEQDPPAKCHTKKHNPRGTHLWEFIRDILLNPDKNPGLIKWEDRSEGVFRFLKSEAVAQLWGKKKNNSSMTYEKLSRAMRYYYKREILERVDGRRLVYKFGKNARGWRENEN
The note with it: protein: recombinant; tags: N-terminal GST; dsDNA, one strand shown. In outline: as §1

In assay [7] the target is SPI1 (Homo sapiens, UniProt P17947 1-270). To be noted: protein: recombinant; tags: N-terminal GST; dsDNA, one strand shown. The gist of the method: as §1
For assay [8], the target named is SPIB (Homo sapiens, UniProt Q01892 1-262). To be noted: protein: recombinant; tags: N-terminal GST; dsDNA, one strand shown. In outline: as §1
SPIB, sequence (Q01892 whole entry): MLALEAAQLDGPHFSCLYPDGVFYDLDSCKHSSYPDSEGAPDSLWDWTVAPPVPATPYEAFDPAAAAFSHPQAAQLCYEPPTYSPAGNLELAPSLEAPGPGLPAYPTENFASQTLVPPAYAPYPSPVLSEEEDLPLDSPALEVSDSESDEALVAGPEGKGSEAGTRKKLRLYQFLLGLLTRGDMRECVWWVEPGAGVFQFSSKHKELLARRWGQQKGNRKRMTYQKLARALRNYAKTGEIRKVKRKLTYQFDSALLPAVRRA
In assay [9] the target is T6, ELK3 (Homo sapiens, UniProt P41970 1-407).
T6 sequence: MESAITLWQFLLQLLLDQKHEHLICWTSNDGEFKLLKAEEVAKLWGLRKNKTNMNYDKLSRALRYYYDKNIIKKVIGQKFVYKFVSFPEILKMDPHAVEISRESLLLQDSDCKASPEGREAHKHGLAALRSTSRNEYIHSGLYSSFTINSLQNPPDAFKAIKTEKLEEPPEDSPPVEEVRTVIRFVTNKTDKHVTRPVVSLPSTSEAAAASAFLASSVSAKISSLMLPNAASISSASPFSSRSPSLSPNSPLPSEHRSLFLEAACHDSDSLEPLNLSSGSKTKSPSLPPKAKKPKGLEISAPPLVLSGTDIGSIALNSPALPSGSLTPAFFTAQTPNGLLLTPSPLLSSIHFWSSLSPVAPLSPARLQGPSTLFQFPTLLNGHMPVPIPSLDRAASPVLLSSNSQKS
The note with it: protein: recombinant; tags: N-terminal GST; dsDNA, one strand shown. The gist of the method:
as §1

In assay [10] the target is T7, FEV (Homo sapiens, UniProt Q99581 1-238).
T7 sequence: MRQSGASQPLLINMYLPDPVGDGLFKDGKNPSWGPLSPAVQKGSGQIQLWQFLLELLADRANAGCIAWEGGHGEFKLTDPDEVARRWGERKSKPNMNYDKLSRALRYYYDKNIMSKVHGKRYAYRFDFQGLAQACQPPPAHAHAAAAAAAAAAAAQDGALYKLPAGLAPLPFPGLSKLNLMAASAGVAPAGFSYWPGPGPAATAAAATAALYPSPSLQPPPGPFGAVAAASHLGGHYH
To be noted: protein: recombinant; tags: N-terminal GST; dsDNA, one strand shown. In outline: as §1

Assay [11] addresses ETV5 (Homo sapiens, UniProt P41161 1-510). To be noted: protein: recombinant; tags: N-terminal GST; dsDNA, one strand shown. The gist of the method:
as §1

Assay [12] concerns the target HSF1 (Homo sapiens, UniProt Q00613 1-529). The note with it: protein: recombinant; tags: N-terminal GST; chain copies: 3; dsDNA, one strand shown. The gist of the method:
as §1

Assay [13] deals with T8, SPIC (Homo sapiens, UniProt Q8N5J4 1-248).
T8 sequence: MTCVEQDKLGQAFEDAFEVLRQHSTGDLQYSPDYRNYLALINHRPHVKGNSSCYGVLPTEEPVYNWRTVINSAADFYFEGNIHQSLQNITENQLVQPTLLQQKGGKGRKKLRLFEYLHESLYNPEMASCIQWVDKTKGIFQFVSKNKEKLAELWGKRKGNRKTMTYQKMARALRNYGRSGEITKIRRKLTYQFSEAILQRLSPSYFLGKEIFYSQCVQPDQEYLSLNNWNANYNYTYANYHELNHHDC
To be noted: protein: recombinant; tags: N-terminal GST; dsDNA, one strand shown. The gist of the method: as §1

Assay [14] concerns the target ELF4 (Homo sapiens, UniProt Q99607 1-663). The note with it: protein: recombinant; tags: N-terminal GST; dsDNA, one strand shown. In outline:
as §1

Assay [15] deals with T9, ELK4 (Homo sapiens, UniProt P28324-2 1-405).
T9 sequence: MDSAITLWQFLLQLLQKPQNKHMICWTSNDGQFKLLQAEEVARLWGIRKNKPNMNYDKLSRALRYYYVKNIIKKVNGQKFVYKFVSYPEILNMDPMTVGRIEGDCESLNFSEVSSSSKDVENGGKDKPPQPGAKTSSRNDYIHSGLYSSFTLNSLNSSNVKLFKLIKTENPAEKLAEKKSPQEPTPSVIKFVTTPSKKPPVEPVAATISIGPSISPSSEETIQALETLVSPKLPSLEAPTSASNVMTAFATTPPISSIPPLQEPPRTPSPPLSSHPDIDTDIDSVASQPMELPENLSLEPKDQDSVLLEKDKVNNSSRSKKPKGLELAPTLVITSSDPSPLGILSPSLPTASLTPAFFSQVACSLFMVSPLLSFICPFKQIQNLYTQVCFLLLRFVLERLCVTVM
To be noted: protein: recombinant; tags: N-terminal GST; dsDNA, one strand shown. In outline:
as §1

The target in assay [16] is T10, ETV2 (Homo sapiens, UniProt O00321 1-342).
T10 sequence: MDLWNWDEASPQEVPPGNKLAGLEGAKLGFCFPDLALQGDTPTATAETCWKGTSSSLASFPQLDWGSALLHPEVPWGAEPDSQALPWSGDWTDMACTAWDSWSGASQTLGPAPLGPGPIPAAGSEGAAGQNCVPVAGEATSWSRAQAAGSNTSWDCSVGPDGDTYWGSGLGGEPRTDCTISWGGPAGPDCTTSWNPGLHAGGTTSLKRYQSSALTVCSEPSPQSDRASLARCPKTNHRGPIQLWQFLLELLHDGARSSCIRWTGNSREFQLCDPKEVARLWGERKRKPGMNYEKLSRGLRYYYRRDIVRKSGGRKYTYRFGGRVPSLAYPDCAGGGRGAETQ
The note with it: protein: recombinant; tags: N-terminal GST; dsDNA, one strand shown. The gist of the method:
as §1

The target of assay [17] is T11, ELF3 (Homo sapiens, UniProt P78545 1-371).
T11 sequence: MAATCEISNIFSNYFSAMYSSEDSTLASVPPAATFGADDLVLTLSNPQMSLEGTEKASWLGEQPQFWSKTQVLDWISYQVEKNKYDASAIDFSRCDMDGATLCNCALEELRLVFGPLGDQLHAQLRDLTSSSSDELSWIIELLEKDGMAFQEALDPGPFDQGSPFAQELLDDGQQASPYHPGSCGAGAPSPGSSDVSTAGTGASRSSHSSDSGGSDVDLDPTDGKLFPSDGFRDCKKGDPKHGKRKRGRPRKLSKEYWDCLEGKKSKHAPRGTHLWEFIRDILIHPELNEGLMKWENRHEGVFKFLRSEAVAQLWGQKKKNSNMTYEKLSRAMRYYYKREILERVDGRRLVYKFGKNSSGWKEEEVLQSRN
To be noted: protein: recombinant; tags: N-terminal GST; dsDNA, one strand shown. The gist of the method: as §1

The target of assay [18] is CRX (Homo sapiens, UniProt O43186 1-299). To be noted: protein: recombinant; tags: N-terminal GST; dsDNA, one strand shown. In outline: as §1
CRX, sequence (O43186 whole entry): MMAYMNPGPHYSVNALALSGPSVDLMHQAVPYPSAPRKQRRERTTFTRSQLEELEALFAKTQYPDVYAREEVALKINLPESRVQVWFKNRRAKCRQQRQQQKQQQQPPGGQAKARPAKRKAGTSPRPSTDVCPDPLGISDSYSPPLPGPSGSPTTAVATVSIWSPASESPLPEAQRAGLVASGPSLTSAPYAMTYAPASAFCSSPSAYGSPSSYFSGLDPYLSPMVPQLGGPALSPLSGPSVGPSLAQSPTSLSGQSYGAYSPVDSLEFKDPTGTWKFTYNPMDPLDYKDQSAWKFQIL
The target of assay [19] is ETV1 (Homo sapiens, UniProt P50549 1-477). To be noted: protein: recombinant; tags: N-terminal GST; dsDNA, one strand shown. In outline: as §1
ETV1, sequence (P50549 whole entry): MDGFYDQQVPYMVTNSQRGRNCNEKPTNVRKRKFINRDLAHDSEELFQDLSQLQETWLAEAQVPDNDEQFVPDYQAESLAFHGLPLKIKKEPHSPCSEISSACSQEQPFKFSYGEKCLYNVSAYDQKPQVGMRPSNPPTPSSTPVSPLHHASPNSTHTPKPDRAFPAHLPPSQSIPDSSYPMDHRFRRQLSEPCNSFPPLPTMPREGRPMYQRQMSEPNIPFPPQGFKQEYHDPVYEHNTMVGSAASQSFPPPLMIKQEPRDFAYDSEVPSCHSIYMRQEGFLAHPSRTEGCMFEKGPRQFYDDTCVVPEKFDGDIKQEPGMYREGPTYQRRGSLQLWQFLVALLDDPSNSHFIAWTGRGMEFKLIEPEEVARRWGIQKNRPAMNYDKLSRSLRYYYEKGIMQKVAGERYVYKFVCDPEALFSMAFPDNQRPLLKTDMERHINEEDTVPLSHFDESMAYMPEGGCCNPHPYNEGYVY

ELF4, sequence (Q99607 whole entry): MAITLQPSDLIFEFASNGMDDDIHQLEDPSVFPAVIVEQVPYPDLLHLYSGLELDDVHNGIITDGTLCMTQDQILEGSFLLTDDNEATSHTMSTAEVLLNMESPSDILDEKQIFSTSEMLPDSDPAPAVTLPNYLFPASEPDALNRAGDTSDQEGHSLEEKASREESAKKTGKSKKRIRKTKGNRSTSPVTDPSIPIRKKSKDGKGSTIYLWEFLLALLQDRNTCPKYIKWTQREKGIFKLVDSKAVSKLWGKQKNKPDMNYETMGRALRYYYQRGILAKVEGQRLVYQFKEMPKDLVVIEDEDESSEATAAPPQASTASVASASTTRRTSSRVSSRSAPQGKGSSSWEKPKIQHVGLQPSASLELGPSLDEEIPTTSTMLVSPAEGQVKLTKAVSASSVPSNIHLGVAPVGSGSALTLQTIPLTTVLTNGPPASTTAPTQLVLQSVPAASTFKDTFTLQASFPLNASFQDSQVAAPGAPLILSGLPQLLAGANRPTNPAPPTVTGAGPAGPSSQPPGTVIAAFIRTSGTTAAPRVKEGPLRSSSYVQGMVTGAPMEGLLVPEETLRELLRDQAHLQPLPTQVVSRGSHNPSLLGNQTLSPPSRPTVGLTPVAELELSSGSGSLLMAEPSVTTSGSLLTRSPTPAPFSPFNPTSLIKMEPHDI
ETV5, sequence (P41161 whole entry): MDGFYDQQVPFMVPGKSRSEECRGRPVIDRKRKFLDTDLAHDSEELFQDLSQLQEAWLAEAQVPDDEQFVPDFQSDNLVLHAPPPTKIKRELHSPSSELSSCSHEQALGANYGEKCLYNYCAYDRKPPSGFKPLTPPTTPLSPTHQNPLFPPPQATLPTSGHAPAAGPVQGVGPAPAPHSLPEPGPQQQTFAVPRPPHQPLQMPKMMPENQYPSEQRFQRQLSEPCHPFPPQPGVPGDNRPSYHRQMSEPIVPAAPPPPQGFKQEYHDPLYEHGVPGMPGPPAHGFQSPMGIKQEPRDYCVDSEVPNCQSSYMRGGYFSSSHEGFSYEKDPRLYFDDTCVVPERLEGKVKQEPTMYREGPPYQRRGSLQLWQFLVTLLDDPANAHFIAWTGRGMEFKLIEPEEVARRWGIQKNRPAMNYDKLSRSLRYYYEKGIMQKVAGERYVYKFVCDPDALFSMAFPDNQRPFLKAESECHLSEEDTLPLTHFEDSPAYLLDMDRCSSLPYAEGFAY
HSF1, sequence (Q00613 whole entry): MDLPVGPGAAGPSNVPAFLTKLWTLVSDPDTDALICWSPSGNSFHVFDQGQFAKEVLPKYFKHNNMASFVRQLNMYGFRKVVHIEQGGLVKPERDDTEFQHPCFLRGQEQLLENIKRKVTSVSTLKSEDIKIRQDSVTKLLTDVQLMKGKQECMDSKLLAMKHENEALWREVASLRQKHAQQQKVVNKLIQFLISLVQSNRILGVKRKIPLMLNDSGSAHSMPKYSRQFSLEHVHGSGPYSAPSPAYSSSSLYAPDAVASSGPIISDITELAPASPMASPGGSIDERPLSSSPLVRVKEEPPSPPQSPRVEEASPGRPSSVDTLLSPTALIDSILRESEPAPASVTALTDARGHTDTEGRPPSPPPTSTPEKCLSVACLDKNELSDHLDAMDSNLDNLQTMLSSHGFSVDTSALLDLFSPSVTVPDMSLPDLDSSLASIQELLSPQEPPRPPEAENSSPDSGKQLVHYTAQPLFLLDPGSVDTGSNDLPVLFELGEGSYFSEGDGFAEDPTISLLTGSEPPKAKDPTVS

As to AAAATT, the binding signal in assay [1] was 1.35 fold enrichment (6-mer frequency, TF over GST control); in [2] it was 1.34 fold enrichment (6-mer frequency, TF over GST control); in [3], 1.38 fold enrichment (6-mer frequency, TF over GST control); in assay [4], 1.28 fold enrichment (6-mer frequency, TF over GST control); in assay [5], 1.34 fold enrichment (6-mer frequency, TF over GST control); in assay [6], 1.26 fold enrichment (6-mer frequency, TF over GST control). Besides, the binding signal was 1.32 fold enrichment (6-mer frequency, TF over GST control) in assay [7]; 1.45 fold enrichment (6-mer frequency, TF over GST control) in [8]; 1.33 fold enrichment (6-mer frequency, TF over GST control) in assay [9]; 1.29 fold enrichment (6-mer frequency, TF over GST control) in assay [10]; 1.4 fold enrichment (6-mer frequency, TF over GST control) in [11]; 1.73 fold enrichment (6-mer frequency, TF over GST control) in assay [12]. In addition, the binding signal in assay [13] was 1.2 fold enrichment (6-mer frequency, TF over GST control); in assay [14] it was 1.41 fold enrichment (6-mer frequency, TF over GST control); in assay [15], 1.34 fold enrichment (6-mer frequency, TF over GST control); in assay [16], 1.54 fold enrichment (6-mer frequency, TF over GST control); in [17], 1.43 fold enrichment (6-mer frequency, TF over GST control); in assay [18], 1.46 fold enrichment (6-mer frequency, TF over GST control). The binding signal in assay [19] was 1.36 fold enrichment (6-mer frequency, TF over GST control).
